Many of the other results were omitted from the sample, so hits are more common in it than they were.
Tgondii IFNg – T. gondii growth inhibition with IFN-gamma, primary screen, cell-based. Toxoplasma gondii growth in IFN-gamma-treated host cells; stronger effect = lower value. activity change, negative = inhibition, % (concentration not given with the values). 69,000 compounds, 3.8% hits. AID 1259416, 2018; in the data active means activity change below about -70%, passing the limit was not always enough;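 further: host cells are HeLa cells infected with Toxoplasma gondii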
Numbers stand for hits; i = inactive; ! = not active in a repeat.

SMILES | Tgondii IFNg
O=C(Nc1cccc(Cl)c1)c1c(O)c2cccnc2n(-c2cccc(F)c2)c1=O | i
CC/C=C(\C)CN1CCN(C(=O)c2ccccc2)CC1 | i
C[C@H](NC(=O)C[C@@H]1CC[C@@H]2[C@H](COC[C@@H](O)CN2C(=O)Nc2cccc(Cl)c2)O1)c1ccccc1 | i
C=C(NC(=O)C(=C)NC(=O)c1csc(C2=N[C@@H]3c4csc(n4)[C@H]4NC(=O)c5csc(n5)[C@H]([C@](C)(O)[C@@H](C)O)NC(=O)[C@H]5CSC(=N5)/C(=C/C)NC(=O)[C@H]([C@@H](C)O)NC(=O)c5csc(n5)[C@]3(CC2)NC(=O)[C@H](C)NC(=O)C(=C)NC(=O)[C@H](C)NC(=O)[C@H]([C@@H](C)CC)N[C@@H]2C=Cc3c([C@H](C)O)cc(nc3[C@H]2O)C(=O)O[C@@H]4C)n1)C(N)=O | -72
CC1(C(=O)NCc2ccc(F)cc2F)CCN(C(=O)c2ccccc2)CC1 | i
O=C(c1cnc(CN2CCCC2)s1)N1C[C@@H]2[C@@H]3CC[C@@H](C3)[C@@H]2C1 | i
CSc1ccc(C(=O)NC(=O)Nc2cc(C)on2)s1 | i
CCOC(=O)c1cccnc1-c1ccc(-c2ccn[nH]2)cc1 | i
O=C(Nc1ccc(Br)cc1F)N1CCC2(CC1)Nc1cc(F)ccc1-n1cccc12 | i
N#C[C@H]1[C@H](c2ccccc2C2=CCCCC2)[C@@H](CO)N1C(=O)CN1CCOCC1 | i
O=C(c1ccc2c(c1)CCC(=O)N2Cc1ccccc1)N1CCN(c2ccccc2F)CC1 | -102
COc1cc2nccc(Oc3ccc(NC(=O)Nc4cc(C)on4)c(Cl)c3)c2cc1OC | -81.3
COc1ccc(NC(=O)C(=O)NCCc2sc(-c3ccc(C)cc3)nc2C)cc1 | i
COCCN(C)C(=O)c1ccc2nnc3nc(C)n(CCOC)c3c2c1 | i
COc1ccc(-n2cccn2)c(CN2CCCCC2c2ccccn2)c1 (stereo unspecified) | -85.2
Cn1nc(-c2ccccc2)cc1NC(=O)C1CCCCC1 | i
CCCCN(C)C(=O)c1ccc2ccc(N3CCN(CC4CC4)CC3)n2c1 | i
Cc1cccc(NC(=O)c2cc(-c3cn(-c4ccccn4)cn3)n3ccccc23)c1 | i
Cc1cccc(CN(Cc2ccccc2)C(=O)CCc2ccncc2)n1 | i
CC(C)c1nc(CN(C)Cc2cncn2C)no1 | i
CCC(=O)Nc1ccc2c(c1)CCC(=O)N2CC(C)C | i
CCCCS(=O)(=O)N1C[C@H]2C[C@H](C(=O)N3CCOCC3)[C@@H](C1)O2 | i
COc1cccc(NC(=O)C(=O)NCCc2csc(-c3cccc(F)c3)n2)c1 | i
O=c1ccc2cc(S(=O)(=O)N3CCCC3)ccc2[nH]1 | i
CN1C(C)(C)CC(Nc2nc(-c3ccccn3)nc3c2CCNC3)CC1(C)C | i
SMILES | Tgondii IFNg
O=C(NCCc1ccccc1)c1ccccc1Cl | i
CC(NCc1nc(-c2ccco2)no1)c1ccccc1-n1cccn1 (stereo unspecified) | i
O=C(C1CCC1)N1CC[C@H]2CN(Cc3ccccc3)S(=O)(=O)[C@@H]2CC1 | i
COc1ccccc1Cn1ncc2c1CCCC2NC(=O)c1cc(-c2cccs2)no1 (stereo unspecified) | -77
CSc1ccc(C2c3[nH]c4ccccc4c3CCN2C(=O)CCc2ccccc2)cc1 (stereo unspecified) | i
Cc1ccc(C)c(NCc2n[nH]c(=S)n2-c2ccccc2)c1 | i
CCOc1cccc(CC(=O)N2CCc3c([nH]c4ccccc34)C2c2ccc(Cl)cc2)c1OCC (stereo unspecified) | i
C[C@@H]1CN([C@@H](C)CO)C(=O)c2cccc(NC(=O)C3CCOCC3)c2O[C@@H]1CN(C)C(=O)Nc1cccc2ccccc12 | i
O=C(NC1CCCCCC1)C1CC(=O)N(CCc2c[nH]c3ccc(Cl)cc23)C1 (stereo unspecified) | i
COC(=O)c1c(NCC(C)C)c2cc(F)ccc2[nH]c1=O | i
CC(=O)NC1=NN(C(C)=O)C(C)(c2ccccc2)S1 (stereo unspecified) | -77!
CCN1c2cc(C)ccc2-n2cccc2C12CCN(C(=O)Nc1cccc(C(F)(F)F)c1)CC2 | -111
CCOC(=O)Nc1ccc2c(c1)NC(=O)CC2c1cc(C(C)C)no1 (stereo unspecified) | i
COc1ccc(-c2ccc(-n3cnnc3)nc2C)cn1 | -88
Cc1ccc(-c2ncc(CN(Cc3ccccc3)Cc3cccc(C)n3)cn2)cc1 | -78.9
CCc1nc(SCC(=O)NC(c2ccccc2)c2ccco2)n[nH]1 (stereo unspecified) | i
COc1ccc(-c2cn(CC[C@@H]3CC[C@@H](NC(=O)c4cnccn4)[C@H](CO)O3)nn2)cc1 | i
Cc1noc(C)c1C(=O)Nc1ccc(Sc2ccccc2)nc1Sc1ccccc1 | -88.8
CCC(C)NC(=O)N1CCC2(CC1)Nc1ccccc1-n1cccc12 (stereo unspecified) | i
COc1ccc(-c2nc(CN3CCCC3c3ccccn3)c(C)o2)cc1 (stereo unspecified) | i
COc1ccc(-c2nc(N(Cc3ccco3)C3CCCCC3)c3ccccc3n2)cc1 | i
O=C(c1cc(C2CCN(Cc3cccc(F)c3)CC2)no1)N1CCCCC1 | i
CCN1c2cc(C)ccc2-n2cccc2C12CCN(C(=O)Nc1ccc(OC)cc1OC)CC2 | -72.5
Cc1sc(NC(=O)C(C)C)c(C(=O)N[C@@H]2C[C@@H](CO)N(C)C2)c1C | i
O=C(c1ccoc1)N1CCC(N2CCc3ccccc32)CC1 | i
SMILES | Tgondii IFNg
O=C(c1ccc(F)cc1)N1c2ccccc2Sc2ccc(C(F)(F)F)cc21 | -76
Cc1cccc(C)c1-n1nnnc1-c1cnccc1C(F)(F)F | i
CN(Cc1ncc[nH]1)Cc1ccccc1-c1ccccc1 | i
COc1ccc(S(=O)(=O)N(C)C[C@@H]2OCCCC[C@@H](C)Oc3ccc(NC(=O)Cc4ccccc4)cc3C(=O)N([C@@H](C)CO)C[C@@H]2C)cc1 | i
Cc1oc(-c2ccccc2Cl)cc1C(=O)N1CCCCC1CO (stereo unspecified) | i
CNc1cc(-c2ccc(CN)cn2)c2cc[nH]c2n1 | i
CO[C@@H]1CCN(C(=O)N(C)C)C[C@@H]1Cc1cccc(C)c1 | i
CC(C)c1ccc(NC(=O)C2CC(=O)N(CCc3c[nH]c4ccc(Cl)cc34)C2)cc1 (stereo unspecified) | i
COc1ccc(-c2nc3ccc(C4=NNC(=O)CC4C)cc3[nH]2)cc1 (stereo unspecified) | i
O=C(CN1C(=O)CCc2cc(Br)ccc21)NC1CCCc2ccccc21 (stereo unspecified) | -94.1
Cc1ccc(C)c(NC(=O)C(=O)NCCc2csc(-c3ccc(F)cc3)n2)c1 | i
CC(=O)Nc1cccc(-c2cnn3cccnc23)c1 | i
COc1ccccc1Oc1ncccc1CNC(=O)CN1CCC(C)=N1 | i
CC(C)N(C)[C@@H]1CCN(C(=O)c2cnccn2)[C@@H]1Cc1cnn(C)c1 | i
COc1ccc(NC(=O)c2nc(Nc3ccc(C)cc3)c3ccccc3n2)c(OC)c1 | -112
COc1cccc(-c2nccn2CCc2cnc[nH]2)c1OC | i
COc1cc2c(=O)c(-c3ccc(O)cc3)coc2cc1O | i
O=C(CN1C(=O)CCc2cc(S(=O)(=O)N3CCCCC3)ccc21)NC1CCCc2ccccc21 (stereo unspecified) | i
CCc1cccc(NC(=O)CCC(=O)N2CCC[C@H]2C(N)=O)c1 | i
CCN(CC)c1ncc2c(NCc3ccccc3)nc(SCc3ccccc3)nc2n1 | -109.9
CCCCSC(=S)NC1CCS(=O)(=O)C1 (stereo unspecified) | i
Cc1nc2ccccc2nc1CN(C)Cc1cnn(-c2ccccc2)c1 | i
Cc1nn(CC(C)C(=O)N2CCCC(c3nc4ccccc4cc3N)C2)c(C)c1C (stereo unspecified) | i
O=C(CC1C(=O)NCCN1C(=O)c1cccs1)Nc1cccc(Cl)c1 (stereo unspecified) | i
Cc1noc(C)c1NC(=O)Nc1ccc2c(c1)C(=O)N([C@H](C)CO)C[C@H](C)[C@H](CN(C)S(=O)(=O)c1cccs1)OCCCC[C@@H](C)O2 | i
CN1CCCC1(Cc1ccccc1)C(=O)O (stereo unspecified) | i
COc1ccc2[nH]c(=O)c(CN(C)Cc3ncc[nH]3)cc2c1 | i
CN(C)CCOCC1CN(Cc2cnn(C)c2)Cc2ccnn2C1 (stereo unspecified) | i
CS(=O)(=O)c1ccc(-c2cc(N)nc3[nH]ccc23)cc1 | i
CCOc1ccc(CNC(=O)c2nc(Nc3ccc(CC)cc3)c3ccccc3n2)cc1 | i

Compound activity deposited in PubChem BioAssay by Broad Institute.
